Tau FP inhib: inhibitors of human tau fibril formation; P10636; actives 0.39% (n = 280,000); K18 P301L tau heparin fibrillization, Alexa594 FP, 6 h; Potency, µM (highest dose often 57.7 µM), hits mostly inhibitors; AID 1468; note: nearly all actives have a fitted effect of over 55% in size
Target sequence (P10636 561-689 P618L limits assumed): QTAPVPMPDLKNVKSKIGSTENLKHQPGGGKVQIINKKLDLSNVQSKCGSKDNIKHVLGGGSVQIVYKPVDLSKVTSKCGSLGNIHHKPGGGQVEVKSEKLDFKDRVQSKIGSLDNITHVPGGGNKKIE
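FP of Alexa 594-tau after heparin (20 uM) induction. Substrate: human K18 P301L, 15 uM unlabeled, 0.24 uM labeled. Buffer 100 mM sodium acetate pH 7. 6 hr, 37 C.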
TRb SRC2 PPI: TRbeta-SRC2 interaction inhibition | TRbeta-SRC2 peptide binding, fluorescence polarization; receptor liganded with 1 µM T3 | Potency, µM (doses to about 106 µM), most hits filed as inhibitors | actives 0.065% (n = 280,000) | AID 1469; note: nearly all actives have a fitted effect of over 50% in size
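Binding of a 20-amino-acid Texas Red SRC2 peptide (20 nM) to TRb ligand-binding domain (0.6 uM) with agonist T3 at 1 uM was followed by fluorescence polarization after a 5 hr room-temperature incubation.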
RGS12 GoLoco inh: inhibitors of human Gai1-RGS12 GoLoco interaction (red fluorophore) | actives 0.44% (n = 230,000) | Potency, µM (series often up to 61.6 µM), hits mostly inhibitors | AID 880 | Gai1:RGS12 GoLoco peptide FP, rhodamine, 10 min; active = well fitted inhibition curve with a large enough effect, not every such curve was filed as active; inactive = no such curve, though single readings can be large or run the other way; note: nearly all actives have a fitted effect of over 30% in size
Target sequence (P63096 whole entry, looked up): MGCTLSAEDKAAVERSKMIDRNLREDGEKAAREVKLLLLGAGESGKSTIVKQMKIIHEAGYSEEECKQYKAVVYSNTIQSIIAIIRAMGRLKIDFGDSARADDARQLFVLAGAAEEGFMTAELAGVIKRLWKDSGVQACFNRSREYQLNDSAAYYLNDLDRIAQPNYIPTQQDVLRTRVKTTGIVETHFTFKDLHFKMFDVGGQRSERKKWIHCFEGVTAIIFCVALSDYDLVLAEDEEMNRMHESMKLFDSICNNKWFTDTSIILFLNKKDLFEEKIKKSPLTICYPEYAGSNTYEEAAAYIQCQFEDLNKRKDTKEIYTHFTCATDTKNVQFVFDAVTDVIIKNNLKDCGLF
Tau fluor cs: counter-screen for tau fibril formation inhibitors; tau K18 P301L Alexa594 fluorescence, heparin fibrillization; Potency, µM (doses to about 57.7 µM); actives 0.93% (n = 280,000); note: nearly all actives have a fitted effect of over 55% in size
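Human K18 P301L tau (15 uM unlabeled plus 0.24 uM Alexa 594-labeled, final) in 100 mM sodium acetate pH 7 was mixed with compound and 20 uM heparin and incubated 6 hr at 37 C.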
Tau ThT inhib: blocks human tau fibril formation measured by thioflavin T. actives 2.1% (n = 270,000). recombinant tau K18 P301L, heparin-induced fibrillization, ThT fluorescence. P10636. Potency, µM (titrated, usually from 57.4 µM), most hits filed as inhibitors. AID 1460; note: nearly all actives have a fitted effect of over 55% in size
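Using a mix of unlabeled (15 uM) and Alexa 594-labeled (0.24 uM) tau K18 P301L, heparin-triggered fibrillization over 6 hr at 37 C was scored by ThT fluorescence.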
TexasRed fluor: alters Texas Red total fluorescence, flagging assay interference; actives 0.29% (n = 280,000); TRb/SRC2 Texas Red total fluorescence interference; Potency, µM (highest dose often 106 µM); AID 1479; active = well fitted curve in either direction with a large enough effect; inconclusive = small, poorly fitted or top-dose-only effect
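Flags fluorescent or light-absorbing compounds by total fluorescence, S + 2P, at 555 nm excitation and 632 nm emission. Mixture: 20 nM Texas Red SRC2 peptide, 0.6 uM human TRb LBD, 1 uM T3, 5% DMSO; compound exposure 5 h at ambient temperature.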
Each line names hits and unclear results; the compound was inactive in the other large screens; ! = not active in a repeat; [ ] = dose if it differs, or a comment. The list is not random: actives were taken first. Their share in the collection is about 3.1%. Unless noted, calls come from the whole dose curve; as a rule, active = well fitted curve in the direction sought with a large enough effect; inconclusive = small, poorly fitted or top-dose-only effect, or another doubt; inactive = no such curve, though single readings can be large; an effect the other way counts as inactive or inconclusive.

COc1ccccc1N1CCN(C(=O)CNS(=O)(=O)c2ccc(Br)s2)CC1	TRb SRC2 PPI inconclusive, TexasRed fluor 79.4µM[quencher] (no result: RGS12 GoLoco inh)
COc1ccc(Cl)cc1-n1c(C)cc(C=O)c1C	none
COc1ccc(F)cc1S(=O)(=O)Nc1cccc(-c2ccc(N3CCC(C)CC3)nn2)c1	TexasRed fluor 6.31µM[quencher] (no result: RGS12 GoLoco inh)
CCN(c1cc(C)cc(C)c1)S(=O)(=O)c1nnc(NC(=O)c2cccs2)s1	none (no result: RGS12 GoLoco inh)
O=C1N=c2ccccc2=C1c1sc(=S)n(NC(=O)c2cccc(O)c2)c1O	Tau FP inhib inconclusive, Tau fluor cs inconclusive, Tau ThT inhib inconclusive
O=[N+]([O-])c1cc(-c2ncccn2)c([N+](=O)[O-])s1	Tau fluor cs inconclusive, Tau ThT inhib 11µM
COc1ccc(CN2C=C3C(=O)C(C)(OC(=O)C4CCCC4)C(=O)C=C3C=C2c2ccsc2)cc1 (centres undefined)	Tau FP inhib inconclusive, Tau ThT inhib 17.8µM!
NC(=O)N/N=C/c1ccc(N2CCOCC2)s1	Tau ThT inhib inconclusive
O=C(Nc1ccccc1NC(=O)NC1CCCCC1)NC1CCCCC1	none
CC(=O)Nc1c(C)nn(-c2ccccc2)c1N1CCC(C(=O)NCc2ccc(Cl)cc2)CC1	none (no result: RGS12 GoLoco inh)
CCNc1nc(NCC)nc(N/N=C/c2ccc([N+](=O)[O-])o2)n1	Tau ThT inhib inconclusive
Cc1nnc(SC(=O)N2c3ccccc3Sc3ccccc32)s1	Tau ThT inhib inconclusive
O=[N+]([O-])c1cccnc1N1CCC(c2cc(-c3cccc(C(F)(F)F)c3)n[nH]2)CC1	Tau fluor cs inconclusive, Tau ThT inhib 14µM
Cc1ccc2nc(/C(C#N)=C/c3ccc(-c4ccc(F)cc4F)o3)[nH]c2c1	none (no result: RGS12 GoLoco inh)
O=C(/C(=C/O)N=Nc1ccccc1)c1ccncc1	Tau ThT inhib 14µM
CCc1ccc2ncc(S(=O)(=O)c3ccc(C)c(C)c3)c(N3CCCC3)c2c1	none
COCCN1C(=O)N[C@@H](c2ccc(Br)cc2)C(C(C)=O)=C1C	none
O=C(CN1C(=O)CSC1=O)N1CCCCC1	none
CCOC(=O)c1ccc(-c2ccc(C3Nc4ccccc4C(=O)N3O)o2)cc1 (centres undefined)	Tau ThT inhib inconclusive
COc1ccccc1-c1cc(C(=O)Nc2cc(Cl)ccc2O)no1	Tau fluor cs 7.94µM[quencher] (no result: RGS12 GoLoco inh)
CC(C)Cn1cc(NC(=O)Nc2cccc(C(F)(F)F)c2)c2ccccc2c1=O	Tau FP inhib inconclusive, Tau fluor cs 8.91µM[quencher], TexasRed fluor inconclusive (no result: RGS12 GoLoco inh)
CN1CCSc2ccc(C(=O)Nc3cc(F)ccc3F)cc21	Tau fluor cs inconclusive, Tau ThT inhib inconclusive
CC(NC(=O)c1ccccc1)c1nc2ccccc2n1Cc1ccc(Cl)cc1 (centres undefined)	none (no result: RGS12 GoLoco inh)
Cc1ccc(-n2ncc(C(=O)Nc3ccc4c(c3)OCO4)c2C2CCN(C(=O)OC(C)(C)C)CC2)cc1	Tau fluor cs 13µM[quencher], Tau ThT inhib inconclusive (no result: RGS12 GoLoco inh)
CCn1c2ccccc2c2cc(NC(=O)c3cccc(OC)c3)ccc21	Tau fluor cs 13µM[quencher], Tau ThT inhib inconclusive
O=C(O)c1ccccc1C(=O)c1ccc(N2CCCC2)c([N+](=O)[O-])c1	none
COc1ccc(-c2ccc(SCC(=O)Nc3cc(C)on3)nn2)cc1OC	Tau ThT inhib inconclusive
Cc1ccccc1NC(=S)N(Cc1cccs1)C1CCCCC1	none
CCOC(=O)C1CCN(CC(=O)NC(=O)NC2CCCCC2)CC1	none
COc1cccc(CNC(=O)CSc2nnc(C)c3c(C)n(-c4ccccc4)nc23)c1	none (no result: RGS12 GoLoco inh)
O=C(/C=C/c1c(F)cccc1Cl)c1ccc(F)cc1	none
CCCc1ccc2c(N)c(C#N)sc2n1	none (no result: RGS12 GoLoco inh)
O=[N+]([O-])c1cccc(N2Cc3ccccc3C2)c1	Tau FP inhib inconclusive, Tau fluor cs inconclusive, Tau ThT inhib 15.8µM
C[C@@](N)(C(=O)O)c1ccc(C(=O)O)cc1	none
CO[C@H]1C([C@@]2(C)O[C@@H]2CC=C(C)C)[C@]2(CC[C@H]1OC(=O)/C=C/C=C/C=C/C=C/C(=O)O)CO2 (some centres undefined)	Tau FP inhib inconclusive, Tau ThT inhib inconclusive
Cc1ccc(C(C)NC(=O)/C(C#N)=C\c2c(C)[nH]c3ccccc23)cc1 (centres undefined)	Tau FP inhib 25.1µM, Tau fluor cs 10µM[quencher]
O=[N+]([O-])c1ccc(/C=N/Nc2nc(N3CCCC3)nc(N3CCCC3)n2)o1	Tau ThT inhib 18µM
Oc1[nH]c(=S)sc1C=C1N=c2ccccc2=N1	Tau ThT inhib 14µM
Cc1c2ccccc2nc2c(F)c(NCCO)c(F)c(F)c12	Tau FP inhib inconclusive, RGS12 GoLoco inh 20µM, Tau fluor cs inconclusive, Tau ThT inhib 13µM
COc1cc(/C=C2\CC/C(=C\c3cc(OC)c(O)c(OC)c3)C2=O)cc(OC)c1O	Tau FP inhib inconclusive, Tau fluor cs 14.1µM[quencher], Tau ThT inhib 6.31µM
Cn1c(=O)c2c(nc(N/N=C/c3ccc(OC(=O)c4ccco4)cc3)n2Cc2ccccc2)n(C)c1=O	Tau fluor cs 11.2µM[quencher], Tau ThT inhib inconclusive
O=C(CSCc1nc2ccccc2[nH]1)Nc1ccc2ccccc2c1	Tau FP inhib inconclusive, Tau fluor cs inconclusive, Tau ThT inhib 22.4µM (no result: RGS12 GoLoco inh)
CC(=O)C(Cl)C(=O)Nc1ccccc1 (centres undefined)	Tau FP inhib inconclusive, Tau ThT inhib 25.1µM
O=C(O)CCCN1C(=O)/C(=C/c2ccc(-c3nc4ccccc4s3)o2)SC1=S	Tau ThT inhib 1.58µM
Cn1c(CNc2ccc(Cl)cc2)nc2ccccc21	Tau ThT inhib inconclusive
Cc1ccc(S(=O)(=O)Nc2cc3c(cc2NCc2ccccc2)n(C)c(=O)n3C)c(C)c1	Tau FP inhib inconclusive, Tau fluor cs inconclusive, Tau ThT inhib 18µM (no result: RGS12 GoLoco inh)
CC(C)(C)C(C(Oc1ccc(Cl)cc1)n1cncn1)n1nnnc1C(c1cccc(Cl)c1)N1CCCCC1 (centres undefined)	none
O=C(O)CSCC(=O)Nc1cc(C(F)(F)F)ccc1Cl	none
N#C/C(=C\c1ccc(N2CCOCC2)o1)C(=O)Nc1ccc(O)cc1	Tau ThT inhib 14.1µM
O=Cc1ccccc1-n1cccn1	none
COc1ccc(-c2nc(-c3ccccc3)c(-c3cc([N+](=O)[O-])ccc3C)[nH]2)cc1OC	Tau FP inhib inconclusive, Tau fluor cs inconclusive, Tau ThT inhib inconclusive
O=C1OCCC1Sc1nnc(-c2ccc(Cl)cc2)n1Cc1ccccc1 (centres undefined)	none
Cc1cccc2cc(CN(Cc3cccnc3)C(=S)NCCCN(C)C)c(=O)[nH]c12	none
C=CCN1C(=O)C(Cc2ccc(OC)cc2)S/C1=N\N=C\c1cccs1 (centres undefined)	none
